Experimental findings from PubChem BioAssay (Tox21) are described below.

Assay [1] concerns the target Thyrotropin receptor (Homo sapiens) (UniProt P16473). The assay can be described thus: qHTS assay to identify small molecule agonists of the thyroid stimulating hormone receptor (TSHR) signaling pathway (AID 1224843; calls by dose curve; also: nearly all actives have a fitted effect of over 45% in size). In a few lines: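 Compounds are titrated over 15 concentrations, in triplicate, onto TSHR-HEK293 cells seeded at 800/well. Plates sit 30 min at room temperature before cAMP-d2 and anti-cAMP cryptate are added; signal is read after a further hour.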

Assay [2] can be described thus: qHTS assay to identify small molecule agonists of the hypoxia (HIF-1) signaling pathway - cell viability counter screen (AID 1224844; calls by dose curve; also: nearly all actives have a fitted effect of over 50% in size). The gist of the method:
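Cytotoxicity was measured in parallel with the HRE-driven beta-lactamase readout: after 17 hrs of compound exposure at 37C, HRE-bla ME-180 cells received CellTiter-Glo and luminescence was recorded 30 min later.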
(In general: In qHTS, concentration-response curves come from the screen itself.)

Assay [3] is described as follows: qHTS assay to identify small molecule agonists of H2AX (AID 1224845; active = well fitted activation curve with a large enough effect in the signal ratio in the repeat runs, not every such curve was filed as active; the % refers to the signal ratio). In a few lines:
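Wild-type CHO-K1 cells plated overnight, then exposed 3 hr at 37C to compounds at 15 concentrations (0.76% DMSO). Lysed, then HTRF anti-pH2AX(S139)-cryptate/anti-H2AX-d2 detection after 24 hr at room temperature; emissions 665 and 620 nm.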

A short description of assay [4]: qHTS assay to identify small molecule agonists of the hypoxia (HIF-1) signaling pathway (AID 1224846; active = well fitted activation curve with a large enough effect in the signal ratio in the repeat runs, not every such curve was filed as active; the % refers to the signal ratio). In a few lines: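 Compounds from the Tox21 10K library, dissolved in DMSO, are tested for induction of a hypoxia response element–controlled beta-lactamase reporter in ME-180 cells. Exposure lasts 17 hrs at 37C after a 5 hr settling period, followed by CCF4-AM FRET substrate.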

Assay [5] is described as follows: qHTS assay to identify small molecule agonists of H2AX - cell viability counter screen (AID 1224847; calls by dose curve; also: top concentration of the series differs between compounds; nearly all actives have a fitted effect of over 30% in size). The gist of the method:
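CHO-K1 wt, 1000 cells/well, o/n 37C; cpds 15 conc, 3 h 37C, 0.76% DMSO; CellTiter-Glo, 30 min RT, luminescence.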

A short description of assay [6]: qHTS RealTime-Glo MT Cell Viability Assay in HepG2 cells - 24 hour (AID 1224867). Also: nearly all actives have a fitted effect of over 50% in size. The gist of the method:
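HepG2 cells were seeded at 600 cells/well together with NanoLuc luciferase and a cell-permeant prosubstrate, preincubated 5 h at 37 C/5% CO2, then pin-dosed with compounds in DMSO. Nonlytic luminescence from viable cells was read at each time point.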

A short description of assay [7]: qHTS RealTime-Glo MT Cell Viability Assay in HEK293 cells - 32 hour (AID 1224868). Also: top concentration of the series differs between compounds; nearly all actives have a fitted effect of over 50% in size. The gist of the method: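 HEK293 cells were seeded at 600 cells/well together with NanoLuc luciferase and cell-permeant prosubstrate, preincubated 5 h at 37 C/5% CO2, then given compound in DMSO by pintool. Luminescence from viable-cell prosubstrate reduction was read repeatedly over 40 h.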

A short description of assay [8]: A CellTox Green Cytotoxicity Assay to monitor cytotoxicity in HEK293 cells - 0 hour (AID 1224869). Also: nearly all actives have a fitted effect of over 50% in size. In a few lines:
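Cells (HEK293, 600/well) and dye reagent are dispensed together. After 5 h at 37 C, 23 nL compound is pinned in. Plates stay at 37 C for 40 h with fluorescence read at 0h, 8h, 16h, 24h, 32h and 40h.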

Assay [9] is described as follows: qHTS assay to identify small molecule antagonists of the estrogen related receptor (ERR) signaling pathway from Tox21 library (AID 1224848). Also: nearly all actives have a fitted effect of over 50% in size. In a few lines: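 First, 2,000 ERR cells per well were plated and held 6 h at 37 C/5% CO2. Next, compounds in DMSO were pinned in and left 18 h at 37 C. Finally, ONE-Glo was added and luminescence read after 30 min at room temperature.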

Assay [10] can be described thus: qHTS assay to identify small molecule agonists of the estrogen related receptor (ERR) signaling pathway from Tox21 library (AID 1224849; calls by dose curve; also: nearly all actives have a fitted effect of over 15% in size). The note with it: ERR reporter cell line, ONE-Glo luciferase, 18 h; at 92.4 µM (top of the series) unless noted. In a few lines: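 Cells carrying the ERR reporter were plated and allowed to settle for 6 h, exposed to library compounds for 18 h at 37 C, then lysed with ONE-Glo and luminescence measured.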

The structures appear in SMILES notation. A number with no mark means an inactive call. Records with an inconclusive call do not appear. Active and inactive are the calls of the source. Unless noted, calls follow the shape of the dose curve; as a rule, active = well fitted curve in the direction sought with a large enough effect in the repeat runs; inconclusive = weak or mixed curves; inactive = no such curve, though single readings can be large; an effect the other way counts as inactive or inconclusive.
% is scaled to controls: 0 for no effect and ±100 for the full control effect.

Sequence of Thyrotropin receptor (Homo sapiens) (P16473 whole entry, looked up): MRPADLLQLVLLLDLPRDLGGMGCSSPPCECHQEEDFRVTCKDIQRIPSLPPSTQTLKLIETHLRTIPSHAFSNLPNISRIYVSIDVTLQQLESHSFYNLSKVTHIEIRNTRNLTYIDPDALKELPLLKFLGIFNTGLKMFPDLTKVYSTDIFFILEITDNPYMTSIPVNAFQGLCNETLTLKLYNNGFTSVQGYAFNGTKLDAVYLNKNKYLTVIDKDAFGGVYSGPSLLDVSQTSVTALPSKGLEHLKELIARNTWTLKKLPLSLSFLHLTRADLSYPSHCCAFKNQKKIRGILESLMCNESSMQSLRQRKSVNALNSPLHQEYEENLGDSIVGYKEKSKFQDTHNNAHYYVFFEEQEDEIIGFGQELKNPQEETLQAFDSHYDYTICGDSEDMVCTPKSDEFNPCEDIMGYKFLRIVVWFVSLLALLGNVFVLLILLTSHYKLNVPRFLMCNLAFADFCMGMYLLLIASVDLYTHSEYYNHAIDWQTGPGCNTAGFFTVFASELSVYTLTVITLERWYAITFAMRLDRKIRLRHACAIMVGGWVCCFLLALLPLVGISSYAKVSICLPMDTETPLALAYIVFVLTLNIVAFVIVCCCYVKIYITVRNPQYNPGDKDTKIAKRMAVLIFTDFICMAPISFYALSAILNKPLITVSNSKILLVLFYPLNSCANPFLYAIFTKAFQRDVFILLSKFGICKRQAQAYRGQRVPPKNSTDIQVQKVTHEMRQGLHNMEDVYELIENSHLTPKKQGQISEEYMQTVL

Turning to `O=C(O)c1ccccc1-c1ccc(C(F)(F)F)cc1`, the compound was classed as inactive in assay [1], in assay [3], in [4] and in assay [6]. Further, the Potency result in assay [2], in assay [5], in [7] and in assay [8] was “inactive” each time.
With `CC(C)(O)Cc1ccccc1`, the compound was called inactive in [1], in assay [3], in assay [4] and in assay [6]. Also, the Potency entry in assay [2], in assay [5], in assay [9] and in assay [8] was “inactive” in each case. Moreover, the activity change, positive = activation in [10] was -2.35%.
With `COC(=O)CCCCCCCCC(=O)OC`, the outcome in assay [1], in assay [3], in assay [4] and in assay [6] was inactive. In addition, the Potency entry in [2], in assay [9], in [7] and in assay [8] was “inactive” throughout. Further, the activity change, positive = activation in [10] is 0.842%.
With `O=S(=O)(O)c1ccccc1O`, the result in assay [1], in assay [3], in assay [4] and in assay [6] was inactive. Besides, the Potency entry in assay [2], in assay [9], in [7] and in assay [8] was “inactive” in each case. In addition, the activity change, positive = activation in assay [10] was -0.0376%.
Regarding `CCCCCCCCCCCCCCC`, the call in assay [1], in assay [3], in assay [4] and in assay [6] was inactive. Also, the Potency result in assay [2], in assay [9], in assay [7] and in assay [8] was “inactive” in each case. In assay [10], the activity change, positive = activation was 4.59%.
Take `COc1ccc(NC(C)=O)cc1`: the outcome in assay [1], in assay [3], in assay [4] and in assay [6] was inactive. Besides, the Potency result in [2], in [5], in assay [7] and in assay [8] was “inactive” throughout.
`Cc1ccccc1C(=O)O`: the compound was called inactive in assay [1], in assay [3], in assay [4] and in [6]. The Potency entry in assay [2], in assay [5], in assay [7] and in [8] was “inactive” throughout.
For `CCCCCCCCCCCCCCCCCCOCC(O)CO` (configuration not stated), the compound was classed as inactive in assay [1], in assay [3], in assay [4] and in assay [6]. Besides, the Potency result in assay [2], in assay [5], in assay [7] and in [8] was “inactive” throughout.
For the compound `C[N+](C)(C)CC[N+]1(C)Cc2c(Cl)c(Cl)c(Cl)c(Cl)c2C1`, the outcome in assay [1], in [3] and in [4] was inactive. The Potency entry in assay [2], in assay [5], in [7] and in [8] was “inactive” throughout.
`Nc1nc(F)nc2c1ncn2[C@@H]1O[C@H](CO)[C@@H](O)[C@@H]1O`: the call in assay [1], in assay [3], in assay [4] and in [6] was inactive. Also, the Potency entry in assay [2], in assay [5], in [7] and in [8] was “inactive” throughout.
For `CCCCC=O`, the call in assay [1], in [3], in assay [4] and in assay [6] was inactive. Also, the Potency result in assay [2], in assay [5], in assay [7] and in assay [8] was “inactive” each time.
For `Cc1nc(-c2ccc(OCC(C)C)c(C#N)c2)sc1C(=O)O`, the call in [1], in [3], in assay [4] and in assay [6] was inactive. Moreover, the Potency entry in assay [2], in assay [9], in [7] and in [8] was “inactive” in each case. Further, the activity change, positive = activation in assay [10] is 18.5% [at 42.5 µM] (active).
On to `CC(C=O)Cc1ccc(C(C)C)cc1` (configuration not stated), for which the compound was classed as inactive in assay [1], in [3], in [4] and in assay [6]. Also, the Potency result in [2], in assay [5], in [7] and in [8] was “inactive” each time.
For `CC1=CC(=O)CCC1`, the result in assay [1], in [3], in assay [4] and in assay [6] was inactive. In addition, the Potency entry in [2], in [5], in assay [7] and in assay [8] was “inactive” throughout.
As to `COc1ccc(COC=O)cc1`, the compound was classed as inactive in [1], in assay [3], in assay [4] and in assay [6]. Moreover, the Potency result in assay [2], in assay [9], in assay [7] and in assay [8] was “inactive” in each case. For the same compound, the activity change, positive = activation in assay [10] is -0.945%.
Take `C#CC(O)C(CC)CCCC` (configuration not stated): the compound was classed as inactive in assay [1], in [3], in assay [4] and in assay [6]. Moreover, the Potency entry in assay [2], in assay [5], in [7] and in assay [8] was “inactive” each time.
Regarding `CCCC(C)CO` (configuration not stated), the compound was classed as inactive in assay [1], in assay [3], in assay [4] and in assay [6]. Besides, the Potency result in assay [2], in assay [5], in assay [7] and in assay [8] was “inactive” each time.
`C=C(C)C(=O)OCCCCCCCCCCCCCCCCCC`: the activation in [1] is -1.44% [at 19 µM]; in assay [4], -0.144% [at 15.8 µM]. The activity change, negative = cytotoxicity was 5.2% [at 15.8 µM] in assay [2], 1.51% [at 31.6 µM] in [5] and 4.54% [at 15.8 µM] in assay [6]. Moreover, the activation (H2AX phosphorylation) in assay [3] is 0.951% [at 31.6 µM]. Also, the activity change, negative = cytotoxic in assay [7] was 4.26% [at 15.8 µM]. For the same compound, the cytotoxicity in assay [8] was 2.77% [at 15.8 µM].
Turning to `NC(=S)Nc1cccc2ccccc12`, the figures for the activation in assay [1] and in assay [4] were 1.3% [at 8.39 µM] and 1.15% [at 7.01 µM], respectively. For the same compound, the activity change, negative = cytotoxicity in [2] is -3.12% [at 6.97 µM]; in [5] it was 1.9% [at 14 µM]; in assay [6] it was 1.73% [at 6.97 µM]. In addition, the activation (H2AX phosphorylation) in [3] is 4.19% [at 14 µM]. Besides, in assay [7], the activity change, negative = cytotoxic is 15.6% [at 6.97 µM]. Further, the cytotoxicity in assay [8] was 0.823% [at 6.97 µM].
For the compound `NC(CS)C(=O)O` (configuration not stated), the result in assay [1], in assay [3], in [4] and in assay [6] was inactive. Also, the Potency entry in [2], in assay [5], in [7] and in assay [8] was “inactive” in each case.
As for `CC(C)N1C(=O)c2ccccc2C1=O`, the result in [1], in assay [3], in [4] and in [6] was inactive. Also, the Potency result in assay [2], in assay [5], in assay [7] and in [8] was “inactive” in each case.
As to `CO`, the result in [1], in [3], in assay [4] and in assay [6] was inactive. The Potency result in assay [2], in assay [9], in assay [7] and in [8] was “inactive” each time. Besides, in assay [10], the activity change, positive = activation is -0.295%.
In the case of `CC(C)(C)CC(C)(C)N`, the outcome in [1], in assay [3], in assay [4] and in assay [6] was inactive. Besides, the Potency result in [2], in assay [5], in [7] and in assay [8] was “inactive” throughout.
Take `N#CCc1ccccc1[N+](=O)[O-]`: the compound was classed as inactive in assay [1], in assay [3], in assay [4] and in assay [6]. For the same compound, the Potency entry in assay [2], in assay [5], in assay [7] and in [8] was “inactive” each time.
As to `OCC(O)[C@@H](O)[C@H](O)[C@H](O)CO[C@H]1O[C@H](CO)[C@@H](O)[C@H](O)[C@H]1O` (some centres not stated), the outcome in [1], in [3], in [4] and in assay [6] was inactive. Besides, the Potency entry in assay [2], in assay [5], in assay [7] and in assay [8] was “inactive” in each case.
For `CC(C)(C)N(CCO)CCO`, the compound was called inactive in [1], in assay [3], in assay [4] and in [6]. Moreover, the Potency entry in assay [2], in [5], in assay [7] and in [8] was “inactive” throughout.
With `O=C(CCOCCOCCOCCOCCC(=O)Nc1c(I)cc(I)c(C(=O)O)c1I)Nc1c(I)cc(I)c(C(=O)O)c1I`, the compound was called inactive in assay [1], in assay [3], in [4] and in [6]. Further, the Potency entry in assay [2], in [5], in assay [7] and in [8] was “inactive” each time.
